This passage reports outcome and AC50 results from PubChem BioAssay (EPA / NIEHS).

The nature of experiment [1]: ATG_NFI_CIS: Attagene CIS-FACTORIAL HepG2 Assay for human Nuclear Factor I (NFI) (AID 2282989). Conditions: HepG2 cis-regulatory reporter, NFI response element transcription; actives raise or lower the signal. The method in brief:
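Reporter transcription driven by endogenous transcription factors in HepG2 cells; 24 h treatment. Quantitation by labelled RT-PCR fragments on capillary electrophoresis, gain- or loss-of-signal relative to DMSO.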

Experiment [2] has as its target Myc proto-oncogene protein (Homo sapiens) (UniProt P01106). Put plainly: ATG_Myc_CIS: Attagene CIS-FACTORIAL HepG2 Assay for human Myelocytomatosis (Myc) Proto-Oncogene Transcription Factor (AID 2282990). Conditions: HepG2, Attagene cis-reporter transcription factor activity; actives raise or lower the signal. The essentials:
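HepG2 cells transiently transfected with multiple cis-promoter-driven reporter transcription units, so endogenous TF activity is read. After 24 h compound exposure, reporter mRNA was quantified by RT-PCR, 6-FAM labelling, HpaI digestion and capillary electrophoresis; bidirectional fit versus DMSO.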

The nature of experiment [3]: ATG_NF_kB_CIS: Attagene CIS-FACTORIAL HepG2 Assay for human Nuclear Factor Kappa B (NF-kB) (AID 2282991). The note with it: HepG2 Attagene cis-factorial NF-kB reporter mRNA; actives raise or lower the signal. The method in brief:
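Read-out: reporter transcript levels quantified by RT-PCR plus capillary electrophoresis of 6-FAM-labelled, HpaI-cut fragments. Transfected HepG2 cells, 24 h compound exposure, endogenous NF-kB-driven cis element; gain or loss scored versus DMSO.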

Experiment [4] can be described thus: ATG_NRF2_ARE_CIS: Attagene CIS-FACTORIAL HepG2 Assay for human Nuclear Factor Erythroid 2 Related Factor 2 (NFR2) response to Antioxidant Response Elements (ARE) (AID 2282992).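 On AC50: reporter mRNA level measured by RT-PCR and capillary electrophoresis fluorescence.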 Conditions: HepG2 Attagene ARE/NRF2 reporter, transcription factor activity; actives raise or lower the signal. The essentials: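 Fluorescence intensity of reporter-specific cDNA fragments, separated by capillary electrophoresis, reflects mRNA induction in transfected HepG2 cells at 24 h. Activity is fitted bidirectionally, DMSO serving as baseline.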

Experiment [5] is described as follows: ATG_Oct_MLP_CIS: Attagene CIS-FACTORIAL HepG2 Assay for human Octamer-Binding Transcription Factor (Oct) (AID 2282993). The note with it: HepG2 Attagene cis-factorial Oct reporter, mRNA; actives raise or lower the signal. The method in brief:
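Transfected HepG2 cells, 24 h treatment. Reporter mRNA quantified by RT-PCR–capillary electrophoresis; bidirectional fitting against DMSO.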

Experiment [6] concerns the target Cellular tumor antigen p53 (Homo sapiens) (UniProt P04637). The experiment can be described thus: ATG_p53_CIS: Attagene CIS-FACTORIAL HepG2 Assay for human p53 Transcription Factor (AID 2282994). The note with it: HepG2 p53 cis-element reporter, Attagene mRNA; actives raise or lower the signal. The essentials: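 Transiently transfected HepG2 (multiple cis reporter transcription units); exposure 24 h; reporter RNA via RT-PCR, 6-FAM extension, 2 h HpaI digest at 37 C, CE detection; DMSO baseline.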

Experiment [7] concerns the target human Peroxisome Proliferator-activated Receptor delta (PPARd), PPARD (gene 5467) (UniProt Q03181). The experiment can be described thus: ATG_PPARd_TRANS: Attagene TRANS-FACTORIAL HepG2 Assay for human Peroxisome Proliferator-activated Receptor delta (PPARd) (AID 2283002; active means hit-call score of the fitted dose curve at least 0.9, where 1 is the maximum). The essentials:
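HepG2 cells transiently transfected with multiplexed GAL4-UAS reporter units and exogenous chimeric NR-Gal4 proteins; 24 h compound exposure. Reporter mRNA measured by RT-PCR, 6-FAM labelling, HpaI digestion and capillary electrophoresis; gain of signal versus DMSO.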

Experiment [8] deals with human Retinoic Acid Receptor beta (RARb), RARB (gene 5915) (UniProt P10826). Put plainly: ATG_RARb_TRANS: Attagene TRANS-FACTORIAL HepG2 Assay for human Retinoic Acid Receptor beta (AID 2283004; active means hit-call score of the fitted dose curve at least 0.9, where 1 is the maximum). The essentials: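 Transient transfection of HepG2 with multiple reporter units → chemical dosing, 24 h → total RNA isolation → RT with oligo(dT) → reporter-specific PCR, 6-FAM primer extension, HpaI digest → capillary electrophoresis. Positive direction vs DMSO control.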

Experiment [9] concerns the target Retinoic acid receptor alpha (Homo sapiens) (UniProt P10276). The experiment can be described thus: ATG_RARa_TRANS: Attagene TRANS-FACTORIAL HepG2 Assay for human Retinoic Acid Receptor alpha (RARa) (AID 2283005; active means hit-call score of the fitted dose curve at least 0.9, where 1 is the maximum). The essentials:
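HepG2 cells transiently transfected with multiple reporter units expressing chimeric RARα-GAL4 fusion, with GAL4-UAS-driven reporters. After 24 h compound exposure, reporter mRNA induction quantified by RT-PCR and capillary electrophoresis with fluorescent labeling; gain-of-signal fitted relative to DMSO control.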

The target of experiment [10] is Peroxisome proliferator-activated receptor gamma (Homo sapiens) (UniProt P37231). Put plainly: ATG_PPARg_TRANS: Attagene TRANS-FACTORIAL HepG2 Assay for human Peroxisome Proliferator-activated Receptor-gamma (PPARg) (AID 2283007; active means hit-call score of the fitted dose curve at least 0.9, where 1 is the maximum). The method in brief:
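Read-out: reporter mRNA induction, detected by fluorescence after RT-PCR and capillary electrophoresis. Transiently transfected human HepG2 liver cells carrying a chimeric NR-Gal4 construct were dosed for 24 h; activity was fitted upward relative to DMSO.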

Experiment [11] addresses Nuclear receptor subfamily 1 group I member 2 (Homo sapiens) (UniProt O75469). The experiment can be described thus: ATG_PXR_TRANS: Attagene TRANS-FACTORIAL HepG2 Assay for human Pregnane X Receptor (PXR) (AID 2283008; active means hit-call score of the fitted dose curve at least 0.9, where 1 is the maximum). The essentials:
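Transient HepG2 transfectants carrying multiplexed reporter transcription units; PXR activity read through a Gal4 chimera. 24 h exposure. RT-PCR/CE fluorescence; upward curve fit referenced to DMSO.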

Experiment [12] has as its target human RAR-related Orphan Receptor beta (RORb), RORB (gene 6096) (UniProt Q92753). The experiment can be described thus: ATG_RORb_TRANS: Attagene TRANS-FACTORIAL HepG2 Assay for human RAR-related Orphan Receptor beta (RORb) (AID 2283010; active means hit-call score of the fitted dose curve at least 0.9, where 1 is the maximum). The method in brief:
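Read-out is reporter mRNA induction, quantified by RT-PCR with fluorescent capillary electrophoresis, 24 h post-dose in transiently transfected HepG2 expressing exogenous NR-Gal4 chimera. Activity fitted upward versus DMSO.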

Experiment [13] concerns the target human Peroxisome Proliferator-activated Receptor alpha (PPARa), PPARA (gene 5465) (UniProt Q07869). The experiment can be described thus: ATG_PPARa_TRANS: Attagene TRANS-FACTORIAL HepG2 Assay for human Peroxisome Proliferator-activated Receptor alpha (PPARa) (AID 2283001; active means hit-call score of the fitted dose curve at least 0.9, where 1 is the maximum;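 on AC50: potency for gain of reporter signal over DMSO so agonist or activator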). The essentials:
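Cells (HepG2) are transfected with multiple reporter transcription units, exposed to chemical for 24 h, then total RNA is reverse-transcribed and amplified. Labelled products are quantified by capillary electrophoresis; induction is referenced to DMSO.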

Experiment [14] has as its target human Retinoic Acid Receptor gamma (RARg), RARG (gene 5916) (UniProt P13631). Put plainly: ATG_RARg_TRANS: Attagene TRANS-FACTORIAL HepG2 Assay for human Retinoic Acid Receptor gamma (RARg) (AID 2283009; active means hit-call score of the fitted dose curve at least 0.9, where 1 is the maximum). The method in brief: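 Transactivation of exogenous RARg-Gal4 fusion measured as reporter transcript induction after 24 h in transfected HepG2 cells. RNA reverse-transcribed, amplified, fluorescently labeled and resolved by capillary electrophoresis; increase relative to DMSO.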

By AC50 is commonly meant the midpoint of the concentration-response curve, whichever way the signal moves.

Inconclusive results are not listed. Active and inactive are the calls of the source. How the source made its calls, unless noted: active means hit-call score of the fitted dose curve at least 0.9, where 1 is the maximum; inactive means score below 0.9.

human Peroxisome Proliferator-activated Receptor delta (PPARd), PPARD (gene 5467), sequence (Q03181 whole entry, looked up, the tested form may be a part): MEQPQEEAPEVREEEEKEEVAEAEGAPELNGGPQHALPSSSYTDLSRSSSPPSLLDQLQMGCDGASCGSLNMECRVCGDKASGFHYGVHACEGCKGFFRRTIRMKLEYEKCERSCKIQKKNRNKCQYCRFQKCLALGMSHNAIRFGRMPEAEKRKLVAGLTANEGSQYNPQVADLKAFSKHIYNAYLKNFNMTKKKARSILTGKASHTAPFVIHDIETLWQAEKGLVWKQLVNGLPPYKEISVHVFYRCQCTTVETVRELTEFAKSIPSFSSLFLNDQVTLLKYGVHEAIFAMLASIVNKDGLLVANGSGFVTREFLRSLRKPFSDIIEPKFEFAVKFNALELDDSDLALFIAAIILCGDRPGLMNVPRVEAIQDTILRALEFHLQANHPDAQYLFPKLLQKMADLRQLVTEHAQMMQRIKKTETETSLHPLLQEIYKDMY
Peroxisome proliferator-activated receptor gamma (Homo sapiens), sequence (P37231 whole entry, looked up, the tested form may be a part): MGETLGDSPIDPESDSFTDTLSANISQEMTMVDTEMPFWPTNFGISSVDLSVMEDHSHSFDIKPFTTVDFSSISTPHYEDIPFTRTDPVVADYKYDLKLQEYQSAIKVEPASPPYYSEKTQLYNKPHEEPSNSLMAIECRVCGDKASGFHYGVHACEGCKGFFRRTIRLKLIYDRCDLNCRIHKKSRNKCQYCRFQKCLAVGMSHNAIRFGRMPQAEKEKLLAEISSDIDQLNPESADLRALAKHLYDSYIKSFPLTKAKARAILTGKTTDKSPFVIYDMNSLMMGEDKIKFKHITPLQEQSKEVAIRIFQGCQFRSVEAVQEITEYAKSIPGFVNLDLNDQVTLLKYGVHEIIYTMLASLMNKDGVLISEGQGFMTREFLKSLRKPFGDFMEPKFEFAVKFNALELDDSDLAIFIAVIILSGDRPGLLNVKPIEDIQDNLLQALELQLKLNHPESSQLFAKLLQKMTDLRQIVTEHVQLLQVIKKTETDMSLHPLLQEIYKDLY
human Peroxisome Proliferator-activated Receptor alpha (PPARa), PPARA (gene 5465), sequence (Q07869 whole entry, looked up): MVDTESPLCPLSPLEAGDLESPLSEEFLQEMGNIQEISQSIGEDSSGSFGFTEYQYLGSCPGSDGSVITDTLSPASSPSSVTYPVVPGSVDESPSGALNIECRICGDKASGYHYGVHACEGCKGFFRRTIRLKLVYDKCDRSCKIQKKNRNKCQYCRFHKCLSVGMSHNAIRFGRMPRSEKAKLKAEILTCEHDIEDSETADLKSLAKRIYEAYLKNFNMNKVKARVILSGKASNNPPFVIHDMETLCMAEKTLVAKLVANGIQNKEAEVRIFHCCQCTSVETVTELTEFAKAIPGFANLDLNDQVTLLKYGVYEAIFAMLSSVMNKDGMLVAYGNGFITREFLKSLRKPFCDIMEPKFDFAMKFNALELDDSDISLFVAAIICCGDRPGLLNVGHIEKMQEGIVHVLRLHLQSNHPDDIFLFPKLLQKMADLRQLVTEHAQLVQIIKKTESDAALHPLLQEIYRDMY
human Retinoic Acid Receptor beta (RARb), RARB (gene 5915), sequence (P10826 whole entry, looked up): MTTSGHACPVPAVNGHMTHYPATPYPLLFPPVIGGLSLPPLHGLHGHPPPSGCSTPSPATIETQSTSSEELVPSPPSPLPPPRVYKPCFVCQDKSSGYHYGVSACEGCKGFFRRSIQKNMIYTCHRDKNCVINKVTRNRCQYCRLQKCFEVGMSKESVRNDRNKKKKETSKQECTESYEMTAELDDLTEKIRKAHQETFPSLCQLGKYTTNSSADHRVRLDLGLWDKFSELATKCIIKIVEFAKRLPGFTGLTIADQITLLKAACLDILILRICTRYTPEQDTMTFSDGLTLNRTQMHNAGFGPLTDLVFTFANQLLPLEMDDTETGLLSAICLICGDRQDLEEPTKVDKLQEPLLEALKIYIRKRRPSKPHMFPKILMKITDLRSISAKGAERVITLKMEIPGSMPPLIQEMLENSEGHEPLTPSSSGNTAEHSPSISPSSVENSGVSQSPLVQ
Cellular tumor antigen p53 (Homo sapiens), sequence (P04637 whole entry, looked up): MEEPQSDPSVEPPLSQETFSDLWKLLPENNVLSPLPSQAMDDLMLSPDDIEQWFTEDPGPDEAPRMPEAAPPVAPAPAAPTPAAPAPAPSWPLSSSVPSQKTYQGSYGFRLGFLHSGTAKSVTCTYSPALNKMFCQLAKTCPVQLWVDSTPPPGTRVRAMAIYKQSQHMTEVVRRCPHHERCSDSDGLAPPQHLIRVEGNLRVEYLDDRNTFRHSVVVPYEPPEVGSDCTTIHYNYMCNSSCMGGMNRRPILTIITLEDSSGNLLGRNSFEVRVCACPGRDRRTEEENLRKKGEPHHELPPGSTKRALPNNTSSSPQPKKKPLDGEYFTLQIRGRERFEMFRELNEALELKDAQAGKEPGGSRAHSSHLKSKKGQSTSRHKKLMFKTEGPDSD
human RAR-related Orphan Receptor beta (RORb), RORB (gene 6096), sequence (Q92753 whole entry, looked up, the tested form may be a part): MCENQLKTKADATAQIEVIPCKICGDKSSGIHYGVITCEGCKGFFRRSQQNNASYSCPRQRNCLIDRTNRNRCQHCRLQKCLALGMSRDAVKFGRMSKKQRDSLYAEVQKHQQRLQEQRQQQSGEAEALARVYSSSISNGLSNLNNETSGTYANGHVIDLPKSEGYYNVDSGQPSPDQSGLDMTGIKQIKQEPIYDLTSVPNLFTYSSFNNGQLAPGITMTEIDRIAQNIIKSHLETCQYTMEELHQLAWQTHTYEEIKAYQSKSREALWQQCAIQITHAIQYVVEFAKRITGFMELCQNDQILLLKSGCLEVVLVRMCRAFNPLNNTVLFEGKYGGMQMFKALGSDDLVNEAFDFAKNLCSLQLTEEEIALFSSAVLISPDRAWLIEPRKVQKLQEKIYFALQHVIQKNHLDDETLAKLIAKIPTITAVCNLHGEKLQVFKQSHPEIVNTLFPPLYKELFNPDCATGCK
Nuclear receptor subfamily 1 group I member 2 (Homo sapiens), sequence (O75469 whole entry, looked up, the tested form may be a part): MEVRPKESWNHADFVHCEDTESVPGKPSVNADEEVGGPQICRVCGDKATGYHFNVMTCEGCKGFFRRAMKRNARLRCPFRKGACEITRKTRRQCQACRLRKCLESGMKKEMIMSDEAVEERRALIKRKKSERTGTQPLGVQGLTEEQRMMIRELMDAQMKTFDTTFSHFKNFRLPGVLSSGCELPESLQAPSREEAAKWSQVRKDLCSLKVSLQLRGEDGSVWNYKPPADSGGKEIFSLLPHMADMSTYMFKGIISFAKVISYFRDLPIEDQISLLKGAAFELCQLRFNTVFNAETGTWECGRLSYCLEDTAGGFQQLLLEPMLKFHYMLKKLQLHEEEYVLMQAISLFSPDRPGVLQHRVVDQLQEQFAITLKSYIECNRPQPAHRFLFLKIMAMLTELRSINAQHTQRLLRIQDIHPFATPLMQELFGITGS
Myc proto-oncogene protein (Homo sapiens), sequence (P01106 whole entry, looked up): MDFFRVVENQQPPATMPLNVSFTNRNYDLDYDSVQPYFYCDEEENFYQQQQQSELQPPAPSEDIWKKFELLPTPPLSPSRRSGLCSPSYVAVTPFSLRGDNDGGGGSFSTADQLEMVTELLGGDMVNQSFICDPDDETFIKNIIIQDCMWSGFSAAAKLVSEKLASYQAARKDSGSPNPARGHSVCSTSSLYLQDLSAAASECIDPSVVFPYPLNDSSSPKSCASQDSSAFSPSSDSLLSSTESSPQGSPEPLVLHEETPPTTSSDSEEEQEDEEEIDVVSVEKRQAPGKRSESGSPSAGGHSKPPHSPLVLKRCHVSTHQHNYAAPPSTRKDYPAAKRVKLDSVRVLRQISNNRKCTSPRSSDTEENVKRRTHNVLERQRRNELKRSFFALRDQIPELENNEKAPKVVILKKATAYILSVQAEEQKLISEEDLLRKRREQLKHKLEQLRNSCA
Retinoic acid receptor alpha (Homo sapiens), sequence (P10276 whole entry, looked up, the tested form may be a part): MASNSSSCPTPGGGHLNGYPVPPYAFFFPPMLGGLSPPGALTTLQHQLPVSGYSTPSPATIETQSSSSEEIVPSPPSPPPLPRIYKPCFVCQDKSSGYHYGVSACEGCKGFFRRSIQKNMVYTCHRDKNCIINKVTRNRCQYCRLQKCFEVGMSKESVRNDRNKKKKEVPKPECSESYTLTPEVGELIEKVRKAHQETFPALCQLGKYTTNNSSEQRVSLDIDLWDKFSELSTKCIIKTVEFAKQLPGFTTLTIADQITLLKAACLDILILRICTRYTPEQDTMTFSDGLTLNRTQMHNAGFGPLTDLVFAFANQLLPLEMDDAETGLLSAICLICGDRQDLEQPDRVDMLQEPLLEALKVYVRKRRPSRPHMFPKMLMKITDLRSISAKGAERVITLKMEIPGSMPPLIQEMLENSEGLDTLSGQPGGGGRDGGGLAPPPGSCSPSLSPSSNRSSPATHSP
human Retinoic Acid Receptor gamma (RARg), RARG (gene 5916), sequence (P13631 whole entry, looked up, the tested form may be a part): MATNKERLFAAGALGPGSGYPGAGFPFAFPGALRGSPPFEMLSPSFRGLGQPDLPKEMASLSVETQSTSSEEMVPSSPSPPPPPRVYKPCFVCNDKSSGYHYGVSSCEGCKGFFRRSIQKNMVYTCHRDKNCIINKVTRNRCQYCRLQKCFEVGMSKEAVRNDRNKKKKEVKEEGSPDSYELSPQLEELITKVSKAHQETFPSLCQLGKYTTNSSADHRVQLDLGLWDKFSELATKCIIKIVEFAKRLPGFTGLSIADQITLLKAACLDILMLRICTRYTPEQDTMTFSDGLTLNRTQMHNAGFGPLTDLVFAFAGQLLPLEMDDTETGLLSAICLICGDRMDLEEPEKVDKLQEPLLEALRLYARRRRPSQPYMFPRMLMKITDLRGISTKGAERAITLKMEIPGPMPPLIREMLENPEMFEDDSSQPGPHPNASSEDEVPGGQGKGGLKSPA

Take `CC(C)[N+](=O)[O-]`: the compound was called inactive in [1], in experiment [2], in [3], in experiment [4], in [5] and in experiment [6]. The outcome in experiment [7], in experiment [8], in experiment [9], in experiment [10], in experiment [11] and in experiment [12] was inactive.

Regarding `BrCCCCBr`, the call in experiment [1], in [2], in experiment [3], in experiment [4], in experiment [5] and in experiment [6] was inactive. In addition, the compound was classed as inactive in [13], in experiment [8] and in experiment [10].

For the compound `CN(CCCC(O)c1cccnc1)N=O` (configuration not stated), the result in experiment [1], in experiment [2], in experiment [3], in [4], in [5] and in experiment [6] was inactive. The compound was called inactive in experiment [13], in [8], in [9], in [10] and in experiment [12].

`CC(C)(c1ccc(O)c(-c2ccccc2)c1)c1ccc(O)c(-c2ccccc2)c1`: the outcome in experiment [1], in experiment [2], in experiment [3], in experiment [5], in [6] and in experiment [7] was inactive. Further, the result in experiment [9] and in experiment [14] was inactive. Moreover, the AC50 in experiment [4] is 4.64 µM (active); in experiment [10], 1.61 µM (active); in experiment [11] it was 1.45 µM (active).

For `Clc1cc(C(Cl)(Cl)Cl)cnc1Cl`, the AC50 in experiment [1] is 44.8 µM (active); in [2], 55.5 µM (active); in experiment [3] it was 8.56 µM (active); in experiment [5], 15.6 µM (active); in experiment [6], 14.7 µM (active). The outcome in experiment [4], in [13], in experiment [7], in [10], in experiment [11] and in experiment [12] was inactive.

In the case of `CCOc1cc(C=O)ccc1O`, the outcome in [1], in [2], in experiment [3], in [4], in experiment [5] and in experiment [6] was inactive. For the same compound, the compound was classed as inactive in [13], in [7], in [11] and in experiment [12].

For `OC(c1ccc(Cl)cc1)(c1ccc(Cl)cc1)c1cccnc1`, the call in [1], in experiment [2], in [3], in experiment [5], in experiment [6] and in [7] was inactive. The call in [10] and in [11] was inactive. Besides, the AC50 in experiment [4] was 11.1 µM (active).

In the case of `C=CC(=O)OCC(COC(=O)C=C)(COC(=O)C=C)COC(=O)C=C`, the call in experiment [1], in [2], in [4], in experiment [7], in experiment [14] and in experiment [12] was inactive. For the same compound, the concentration at half-maximal activity (AC50) was 1.96 µM (active) in experiment [3]; 8.16 µM (active) in experiment [5]; 8.93 µM (active) in [6]; 100 µM (active) in [13]; 100 µM (active) in experiment [10].

For the compound `ClCCN1CCOCC1`, the call in experiment [1], in [2], in experiment [3], in [4], in [5] and in experiment [6] was inactive. Also, in experiment [7], the outcome was inactive.

As to `Brc1ccc(Oc2c(Br)cc(Br)cc2Br)c(Br)c1`, the call in [1], in experiment [2], in experiment [3], in [4], in [5] and in experiment [6] was inactive. Besides, the compound was called inactive in experiment [13], in experiment [11] and in experiment [12].

As to `CC(C)C(C)(N)C#N` (configuration not stated), the outcome in experiment [1], in [2], in experiment [3], in [4], in experiment [5] and in experiment [6] was inactive. For the same compound, the compound was called inactive in experiment [7], in experiment [9] and in experiment [11].

Take `CNC(=O)O/N=C/C(C)(C)S(C)(=O)=O`: the compound was classed as inactive in experiment [1], in experiment [2], in experiment [3], in [4], in [5] and in experiment [6]. Also, the outcome in [13] and in [12] was inactive.
